What follows are targets tested with C#CCNC(=O)CCSSCCC(=O)NCCc1ccc(C=O)c(C=O)c1 (assay: lysine labeling ratio R10:1 (500 µM / 50 µM probe), SILAC-ABPP in living cells; higher = lower intrinsic lysine reactivity toward the probe, active = 2 or less). Conditions: HeLa; probe concentrations 500 vs 50 µM.
In short: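 Each lysine carries an R value: the filtered median of MS1 peptide ratios of high probe to low probe, with the median then taken over forward and reverse replicates. These came from living SILAC light and heavy HeLa cells in PBS at room temperature labelled with an alkyne-tagged, disulfide-linked lysine probe at 500 µM or 50 µM, in forward and reverse swaps. The lysates were mixed, clicked to biotin-azide, trypsin-digested, captured on neutravidin, released by DTT, alkylated and run by LC-MS/MS on a TIMS-TOF Pro. The highest value allowed is 20.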

UniProt P49368, sequence (P49368 whole entry): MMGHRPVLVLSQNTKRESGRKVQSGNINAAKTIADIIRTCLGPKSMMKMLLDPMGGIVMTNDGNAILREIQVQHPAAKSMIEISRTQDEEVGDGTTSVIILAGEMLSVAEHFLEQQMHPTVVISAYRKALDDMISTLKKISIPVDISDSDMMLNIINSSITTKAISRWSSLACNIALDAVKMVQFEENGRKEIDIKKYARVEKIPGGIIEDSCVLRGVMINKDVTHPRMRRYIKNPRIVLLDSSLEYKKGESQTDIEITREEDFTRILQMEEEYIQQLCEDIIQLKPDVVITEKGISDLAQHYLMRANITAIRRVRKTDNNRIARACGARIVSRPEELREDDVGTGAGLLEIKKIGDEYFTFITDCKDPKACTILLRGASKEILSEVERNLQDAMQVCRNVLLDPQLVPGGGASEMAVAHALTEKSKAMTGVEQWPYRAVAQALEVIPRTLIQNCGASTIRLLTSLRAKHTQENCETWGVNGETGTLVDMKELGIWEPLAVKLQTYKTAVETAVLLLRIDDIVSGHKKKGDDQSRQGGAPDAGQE
UniProt P17844, sequence (P17844 whole entry): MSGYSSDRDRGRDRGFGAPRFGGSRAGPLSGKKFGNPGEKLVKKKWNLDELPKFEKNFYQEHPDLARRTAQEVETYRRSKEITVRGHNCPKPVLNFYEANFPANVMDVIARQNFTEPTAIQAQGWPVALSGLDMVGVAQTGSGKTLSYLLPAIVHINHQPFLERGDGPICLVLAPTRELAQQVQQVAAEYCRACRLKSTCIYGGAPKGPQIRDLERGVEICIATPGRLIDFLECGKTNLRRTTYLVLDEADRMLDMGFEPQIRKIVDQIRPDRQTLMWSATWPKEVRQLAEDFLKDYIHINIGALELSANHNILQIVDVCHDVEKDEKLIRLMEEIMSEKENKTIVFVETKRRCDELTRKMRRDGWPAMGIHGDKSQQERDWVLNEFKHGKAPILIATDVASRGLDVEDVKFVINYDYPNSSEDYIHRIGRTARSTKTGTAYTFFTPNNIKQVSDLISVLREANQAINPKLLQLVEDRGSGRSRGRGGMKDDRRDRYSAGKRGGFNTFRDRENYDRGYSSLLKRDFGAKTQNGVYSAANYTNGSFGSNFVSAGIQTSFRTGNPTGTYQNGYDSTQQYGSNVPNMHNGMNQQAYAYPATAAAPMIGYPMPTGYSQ
UniProt Q9UHN6, sequence (Q9UHN6 whole entry): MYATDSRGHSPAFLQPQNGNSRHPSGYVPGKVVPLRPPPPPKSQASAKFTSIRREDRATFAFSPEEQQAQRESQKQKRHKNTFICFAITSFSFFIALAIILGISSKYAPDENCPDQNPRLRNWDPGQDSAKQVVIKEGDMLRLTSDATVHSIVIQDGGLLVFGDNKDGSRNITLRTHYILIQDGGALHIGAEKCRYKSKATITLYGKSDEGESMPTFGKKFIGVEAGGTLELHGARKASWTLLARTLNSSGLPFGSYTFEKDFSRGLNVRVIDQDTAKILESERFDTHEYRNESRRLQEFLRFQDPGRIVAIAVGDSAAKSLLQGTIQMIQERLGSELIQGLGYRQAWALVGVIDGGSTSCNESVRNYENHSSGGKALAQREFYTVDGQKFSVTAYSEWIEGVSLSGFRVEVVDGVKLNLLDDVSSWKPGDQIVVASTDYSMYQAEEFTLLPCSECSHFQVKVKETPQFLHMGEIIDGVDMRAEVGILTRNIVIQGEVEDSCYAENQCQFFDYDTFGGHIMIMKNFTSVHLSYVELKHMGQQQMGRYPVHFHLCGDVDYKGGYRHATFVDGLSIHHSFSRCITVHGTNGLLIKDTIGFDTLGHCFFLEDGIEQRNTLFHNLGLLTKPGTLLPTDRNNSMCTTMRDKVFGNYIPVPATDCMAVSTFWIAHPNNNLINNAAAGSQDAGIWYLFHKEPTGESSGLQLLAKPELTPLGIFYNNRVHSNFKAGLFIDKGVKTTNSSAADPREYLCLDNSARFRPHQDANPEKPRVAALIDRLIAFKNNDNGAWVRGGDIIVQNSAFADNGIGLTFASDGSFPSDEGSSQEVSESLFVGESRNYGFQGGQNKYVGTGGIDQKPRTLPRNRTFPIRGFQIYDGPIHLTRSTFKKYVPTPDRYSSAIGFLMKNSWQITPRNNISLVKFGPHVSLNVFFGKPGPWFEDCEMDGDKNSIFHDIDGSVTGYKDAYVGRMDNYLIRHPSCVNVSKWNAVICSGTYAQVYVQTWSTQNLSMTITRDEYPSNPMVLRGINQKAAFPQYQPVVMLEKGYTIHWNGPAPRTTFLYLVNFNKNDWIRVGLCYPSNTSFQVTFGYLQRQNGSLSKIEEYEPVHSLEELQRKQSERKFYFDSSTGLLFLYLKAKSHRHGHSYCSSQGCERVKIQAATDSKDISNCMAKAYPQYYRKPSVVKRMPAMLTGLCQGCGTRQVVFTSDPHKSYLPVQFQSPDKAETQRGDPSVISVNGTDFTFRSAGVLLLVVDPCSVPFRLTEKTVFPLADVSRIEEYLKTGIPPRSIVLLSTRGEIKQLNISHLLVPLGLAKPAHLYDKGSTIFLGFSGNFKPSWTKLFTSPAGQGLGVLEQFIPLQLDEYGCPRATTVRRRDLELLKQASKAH
UniProt Q15075, sequence (Q15075 whole entry): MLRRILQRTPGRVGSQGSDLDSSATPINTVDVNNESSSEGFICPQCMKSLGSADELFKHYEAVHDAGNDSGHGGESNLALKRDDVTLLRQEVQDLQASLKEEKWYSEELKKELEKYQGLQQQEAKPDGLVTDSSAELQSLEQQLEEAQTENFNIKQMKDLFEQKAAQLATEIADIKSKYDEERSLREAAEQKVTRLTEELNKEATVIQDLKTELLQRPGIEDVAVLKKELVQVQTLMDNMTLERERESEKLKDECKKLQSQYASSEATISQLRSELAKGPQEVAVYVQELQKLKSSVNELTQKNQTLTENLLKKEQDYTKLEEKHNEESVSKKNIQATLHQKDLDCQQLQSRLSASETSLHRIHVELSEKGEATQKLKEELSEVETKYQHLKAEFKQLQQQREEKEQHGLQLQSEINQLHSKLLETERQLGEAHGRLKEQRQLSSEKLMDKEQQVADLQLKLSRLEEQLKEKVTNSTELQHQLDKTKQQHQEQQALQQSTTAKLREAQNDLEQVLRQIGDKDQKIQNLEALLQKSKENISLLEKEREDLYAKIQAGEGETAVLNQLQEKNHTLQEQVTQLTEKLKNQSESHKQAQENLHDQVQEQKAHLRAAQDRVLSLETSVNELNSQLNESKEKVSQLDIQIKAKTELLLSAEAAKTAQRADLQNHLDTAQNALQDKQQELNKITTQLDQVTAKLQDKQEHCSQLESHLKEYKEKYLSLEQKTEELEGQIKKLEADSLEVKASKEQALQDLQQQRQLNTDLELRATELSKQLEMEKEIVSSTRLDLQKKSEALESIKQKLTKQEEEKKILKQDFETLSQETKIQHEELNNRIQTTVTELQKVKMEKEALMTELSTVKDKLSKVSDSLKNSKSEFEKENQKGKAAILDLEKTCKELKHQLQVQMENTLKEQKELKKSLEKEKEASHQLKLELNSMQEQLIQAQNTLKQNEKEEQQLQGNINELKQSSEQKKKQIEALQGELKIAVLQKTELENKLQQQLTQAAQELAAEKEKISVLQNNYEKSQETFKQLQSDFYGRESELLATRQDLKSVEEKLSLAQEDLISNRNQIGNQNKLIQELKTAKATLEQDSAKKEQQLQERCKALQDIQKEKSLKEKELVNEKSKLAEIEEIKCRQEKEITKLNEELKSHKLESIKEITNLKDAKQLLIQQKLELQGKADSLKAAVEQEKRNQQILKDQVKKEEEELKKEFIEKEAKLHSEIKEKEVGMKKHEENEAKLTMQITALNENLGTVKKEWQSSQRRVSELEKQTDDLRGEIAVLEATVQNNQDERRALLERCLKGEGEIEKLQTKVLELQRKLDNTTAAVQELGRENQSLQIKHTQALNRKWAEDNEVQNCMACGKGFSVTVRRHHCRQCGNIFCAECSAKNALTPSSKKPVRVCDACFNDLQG
UniProt P16949, sequence (P16949 whole entry): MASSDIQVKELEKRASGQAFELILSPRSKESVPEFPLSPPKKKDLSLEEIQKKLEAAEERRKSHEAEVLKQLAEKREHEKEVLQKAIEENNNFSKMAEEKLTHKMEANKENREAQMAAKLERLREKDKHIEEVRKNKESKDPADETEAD
UniProt P52799, sequence (P52799 whole entry): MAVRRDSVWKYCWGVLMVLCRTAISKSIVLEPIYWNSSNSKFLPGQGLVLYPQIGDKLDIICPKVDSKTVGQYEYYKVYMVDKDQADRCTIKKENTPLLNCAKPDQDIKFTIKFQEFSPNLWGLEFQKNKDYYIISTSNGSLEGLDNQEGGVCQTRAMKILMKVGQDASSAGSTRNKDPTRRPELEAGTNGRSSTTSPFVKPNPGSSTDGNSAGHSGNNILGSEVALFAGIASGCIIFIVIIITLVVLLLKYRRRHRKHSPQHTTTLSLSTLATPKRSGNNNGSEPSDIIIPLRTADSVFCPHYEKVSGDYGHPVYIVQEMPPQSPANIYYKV
UniProt P14866, sequence (P14866 whole entry): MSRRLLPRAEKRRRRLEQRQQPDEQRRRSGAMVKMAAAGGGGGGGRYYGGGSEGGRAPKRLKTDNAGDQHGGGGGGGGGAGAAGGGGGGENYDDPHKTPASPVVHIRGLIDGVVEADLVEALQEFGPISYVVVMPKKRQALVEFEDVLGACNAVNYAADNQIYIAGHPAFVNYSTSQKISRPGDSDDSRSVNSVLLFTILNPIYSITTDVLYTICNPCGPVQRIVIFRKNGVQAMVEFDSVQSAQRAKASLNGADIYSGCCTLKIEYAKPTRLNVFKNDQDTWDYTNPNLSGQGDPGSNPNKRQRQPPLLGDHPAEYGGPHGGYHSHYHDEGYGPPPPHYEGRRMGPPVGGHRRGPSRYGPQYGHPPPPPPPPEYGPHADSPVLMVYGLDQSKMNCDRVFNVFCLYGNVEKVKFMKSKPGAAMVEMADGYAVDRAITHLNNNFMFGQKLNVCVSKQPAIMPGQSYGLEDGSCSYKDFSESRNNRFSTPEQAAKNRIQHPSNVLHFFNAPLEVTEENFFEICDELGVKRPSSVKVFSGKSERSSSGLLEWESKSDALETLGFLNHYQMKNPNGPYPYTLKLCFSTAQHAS

| Target | lysine labeling ratio R10:1 |
| --- | --- |
| HSPA8 (lysine site: K319) (UniProt P11142) | 4.74 (inactive) |
| HNRNPL (lysine site: K493) (UniProt P14866) | 1.94 (active) |
| DNASE1L1 (lysine site: K33) (UniProt P49184) | 11 (inactive) |
| P30462 (lysine site: K267) (UniProt P01889) | 2.91 (inactive) |
| SPTBN1 (lysine site: K997) (UniProt Q01082) | 2.87 (inactive) |
| UniProt P61353 (lysine site: K98) | 1.21 (active) |
| UniProt P21589 (lysine site: K536) | 1.24 (active) |
| HEG1 (lysine site: K1075) (UniProt Q9ULI3) | 3.38 (inactive) |
| DDX5 (lysine site: K207) (UniProt P17844) | 4.37 (inactive) |
| HSPD1 (lysine site: K133) (UniProt P10809) | 3.96 (inactive) |
| FLNA (lysine site: K2417) (UniProt P21333) | 4.07 (inactive) |
| CSE1L (lysine site: K158) (UniProt P55060) | 3.34 (inactive) |
| SEMA3C (lysine site: K247) (UniProt Q99985) | 4.79 (inactive) |
| MET (lysine site: K725) (UniProt P08581) | 0.656 (active) |
| FLNB (lysine site: K746) (UniProt O75369) | 3.48 (inactive) |
| ANXA1 (lysine site: K166) (UniProt P04083) | 1.32 (active) |
| SPTAN1 (lysine site: K1543) (UniProt Q13813) | 1.58 (active) |
| UniProt P60842 (lysine site: K309) | 1.73 (active) |
| RPL5 (lysine site: K284) (UniProt P46777) | 1.68 (active) |
| ITGB1 (lysine site: K163) (UniProt P05556) | 2.37 (inactive) |

| Target | lysine labeling ratio R10:1 |
| --- | --- |
| EFNB2 (lysine site: K83) (UniProt P52799) | 2.34 (inactive) |
| SDCBP (lysine site: K109) (UniProt O00560) | 5.45 (inactive) |
| IGSF3 (lysine site: K642) (UniProt O75054) | 1.12 (active) |
| EEF1G (lysine site: K437) (UniProt P26641) | 3.73 (inactive) |
| CCT3 (lysine site: K427) (UniProt P49368) | 0.772 (active) |
| EEA1 (lysine site: K583) (UniProt Q15075) | 3.77 (inactive) |
| RARS (lysine site: K557) (UniProt P54136) | 1.64 (active) |
| UniProt P55072 (lysine site: K696) | 1.22 (active) |
| LAMB1 (lysine site: K1746) (UniProt P07942) | 3.26 (inactive) |
| DDX5 (lysine site: K391) (UniProt P17844) | 10.4 (inactive) |
| CD109 (lysine site: K1018) (UniProt Q6YHK3) | 1.99 (active) |
| EPHB2 (lysine site: K158) (UniProt P29323) | 2.25 (inactive) |
| CSF2RA (lysine site: K108) (UniProt P15509) | 0.663 (active) |
| MSN (lysine site: K514) (UniProt P26038) | 3.78 (inactive) |
| STMN1 (lysine site: K128) (UniProt P16949) | 2.8 (inactive) |
| RPL34 (lysine site: K62) (UniProt P49207) | 10.1 (inactive) |
| SMOC1 (lysine site: K223) (UniProt Q9H4F8) | 4.99 (inactive) |
| ATAD3B (lysine site: K183) (UniProt Q5T9A4) | 1.8 (active) |
| CCT3 (lysine site: K249) (UniProt P49368) | 1.76 (active) |
| UniProt Q9UHN6 (lysine site: K767) | 3.26 (inactive) |

Reference: the supplement of paper PMC11001985
